# Compound activity as filed in PubChem BioAssay.
# This excerpt belongs to a sample that is enriched for hits.
# CBX7 inh = inhibitors of human CBX7 binding to H3K27me3 peptide; O95931; AlphaScreen His6-CBX7 / biotin-H3K27me3 peptide binding; active compounds read low; normalised signal (fraction of DMSO) (no concentration beside the values); 1.1% of 66,000 active; in the data active means normalised signal below about 0.5
# Target sequence (O95931 whole entry, looked up): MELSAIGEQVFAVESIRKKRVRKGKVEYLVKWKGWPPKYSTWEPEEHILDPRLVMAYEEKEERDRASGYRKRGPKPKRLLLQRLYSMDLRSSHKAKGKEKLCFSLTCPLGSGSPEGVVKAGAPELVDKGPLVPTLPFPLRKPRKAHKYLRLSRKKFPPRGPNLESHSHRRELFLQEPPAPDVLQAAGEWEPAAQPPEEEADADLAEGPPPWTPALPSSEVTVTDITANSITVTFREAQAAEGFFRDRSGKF
# Active calls of the source: *; ! = not confirmed by another sample.
SMILES,CBX7 inh
Cc1c(CNCc2ccc3c(c2)OCO3)c(C(=O)O)c(C)n1Cc1ccccc1,0.99
Cc1cc(N2CCC(C)CC2)nc2ccc(NC(=O)CCC(=O)N3CCCCCC3)cc12,0.83
O=C(CSc1nccn1-c1ccc(Cl)cc1)Nc1cccc(F)c1,0.7
Cc1ccc2c(c1)c(=O)c(C(=O)c1ccccc1)cn2Cc1ccccc1,0.62
Cc1cc(C)c(Cc2c(C)nc3c(C(=O)NCCN4CCOCC4)cnn3c2C)c(C)c1,0.97
Cc1ccc(C)c(N2CCN(S(=O)(=O)c3ccc4c(c3)CCN4C(=O)C3CC3)CC2)c1,0.94
N#Cc1nc(COc2ccccc2)oc1NCc1ccc(F)cc1,0.88
CCN(CCCNC(=O)c1cn(C)c(=O)c2c1c1ccccc1n2C)c1cccc(C)c1,0.96
CCN(CCCNC(=O)CCn1c(=O)[nH]c2ccccc2c1=O)c1cccc(C)c1,1
CCOc1ccc(S(=O)(=O)NCCc2c(C)[nH]c3ccc(F)cc23)cc1,0.92
Clc1ccc(-n2nnnc2C(c2ccccc2Cl)N2CCOCC2)cc1 (stereo unspecified),0.99
COc1ccc(C(=O)Nc2nnc(-c3cccc(C)c3)o2)cc1OC,0.018*
CC(=O)c1cccc(Nc2nc(-c3c(C)nc4ncccn34)cs2)c1,0.85
CCC(Cc1ccccc1)NC(=O)CN1C(=O)CSc2ccc(S(=O)(=O)N(CC)CC)cc21 (stereo unspecified),1.1
CCOc1cc(-c2nc(-c3ccccc3)c(-c3ccc(Br)cc3)[nH]2)ccc1O,0.62
CCC1=Nc2cc(C(=O)NCc3ccccc3)ccc2Sc2ccc(C)cc21,0.86
CCc1ccc(NC(=O)CSc2nccn2-c2cccc(OC)c2)cc1,0.87
Cc1ccc2nc(-c3ccccn3)c(Nc3ccccc3)n2c1,0.11*
CC1(C)Cc2nc3sc4c(=O)n(Cc5ccccc5)cnc4c3cc2CO1,1.1
CCn1cc(C(=O)N2CCCCC2)c(=O)c2ccc(C)nc21,1.1
Cc1ccc(C)c(Cc2c(C)nc3c(C(=O)NCCC(C)C)cnn3c2C)c1,1
CCc1ccc(NC(=O)C2CC(c3cccc(OC)c3)=NO2)cc1 (stereo unspecified),1.1
COc1cccc(CNc2ccc3c(c2)nc(C)n3C)c1OC,0.84
Cc1ccc(OCCn2c(COc3ccc(C(C)(C)C)cc3)nc3ccccc32)cc1,0.96
Cc1ccc(Cl)cc1N1CCN(C(=O)CC2Oc3ccccc3NC2=O)CC1 (stereo unspecified),0.81
SMILES,CBX7 inh
CCOC(=O)c1[nH]cnc1C(=O)Nc1ccc(OC)cc1,0.066*
O=C(NCCc1ccc(Cl)cc1)c1cnn2c(C(F)(F)F)cc(-c3ccccc3)nc12,1.1
O=C1CC(NCCN2CCOCC2)C(=O)N1c1ccc(Br)cc1 (stereo unspecified),0.46*
CC(=O)Nc1nc(C)c(-c2csc(Nc3ccc(Cl)cc3)n2)s1,1
COc1cc(S(=O)(=O)NCCc2c(C)[nH]c3ccc(C)cc23)ccc1Cl,0.43*
Cc1ccc(-c2ccc(=O)n(CC(=O)NC3CCCCCC3)n2)cc1,1
COc1ccc(NC(=O)C2CC(c3cc(OC)ccc3OC)=NO2)cc1 (stereo unspecified),0.99
CCOC(=O)c1cnc2ccc(C)cc2c1NCCCN1CCOCC1,1.2
COc1ccccc1CNc1ccc2c(c1)nc(C)n2C,1
Cc1ccn2c(Nc3ccccc3C)c(-c3ccc(Cl)cc3)nc2c1,0.85
Clc1ccc(-c2csc(Nc3ccc(Oc4ccccc4)cc3)n2)cc1,0.54
CCCn1c(CNC(=O)c2ccc(Cl)cc2)nc2ccccc21,1.1
Cc1ccc(CNc2ccc3c(c2)ncn3C)cc1,0.65
CC1CCN(S(=O)(=O)c2ccc(C(=O)Nc3nnc(C4CC4)o3)cc2)CC1,0.74
CCOC(=O)c1cnc2c(C(F)(F)F)cccc2c1Nc1ccc(O)cc1,0.8
O=C(Nc1ncc(Cc2ccc(F)cc2)s1)c1cccs1,1.1
Cc1ccnc(Nc2nc(-c3sc(N)nc3C)cs2)c1,0.4*
COc1cc2c(cc1OC)C(c1ccc(F)cc1)NCC2 (stereo unspecified),0.81
CCN(c1ccccc1)S(=O)(=O)c1ccc(C(=O)Nc2nnc(COC)o2)cc1,0.79
Cc1ccccc1Nc1nc(-c2c(C)nc3sccn23)cs1,0.4*!
CCn1c(C(=O)N2CCC(C(=O)NCCc3ccc(OC)cc3OC)CC2)cc2sccc21,0.95
Cc1ccc(NC(=O)c2ccccc2O)nc1,0.92
CCOc1ccc2nc(N3CCCC(C(=O)N4CCC(C(N)=O)CC4)C3)sc2c1 (stereo unspecified),1
CCOC(=O)c1cnc2c(C)cccc2c1Nc1ccc(C)c(C)c1,1.5
CCCCN1CCCc2cc(CN(CCCN3CCOCC3)C(=O)Nc3ccc(CC)cc3)ccc21,0.23*
SMILES,CBX7 inh
COc1ccc(CNc2ccc(-c3nc4cc(C)ccc4s3)cc2)cc1OC,1.1
CCCCN(C)C(=O)CN1C(=O)CCSc2ccccc21,0.94
Cc1ccc(CNC(=O)CCCC2=NS(=O)(=O)c3ccccc3N2)cc1,1.1
COc1ccc(NC(=O)c2cc3c(s2)-c2ccccc2OC3)cc1OC,0.97
CCc1ccc(NC(=O)N(C2CCCCCC2)C2CCN(C(C)=O)CC2)cc1,1
COc1ccccc1-c1c(C)nn2c(NCCCN3CCCC3)cc(C)nc12,0.98
CC(=O)Nc1ccc(S(=O)(=O)Nc2ccc(S(=O)(=O)Nc3nccc(C)n3)cc2)cc1,1
CCCc1cc(-c2nc(-c3cccc([N+](=O)[O-])c3)cs2)ccn1,0.43*
COC(=O)CNc1c(-c2c[nH]c3ccccc23)nc2ccc(Br)cn12,0.8
CCCCOc1ccc(C(O)(CCC)CCN2CCOCC2)cc1 (stereo unspecified),1
CCOC(=O)c1c(NC(=O)COc2cc(C)c(Cl)c(C)c2)sc2c1CCCC2,1
CCOc1ccc(C2C(C(=O)Nc3ccccn3)=C(C)NC3=C2C(=O)CCC3)cc1 (stereo unspecified),1
Cc1ccccc1OCc1nc(C#N)c(N2CCN(c3ccccc3)CC2)o1,0.42*
Cc1ccccc1-c1nc(CN2CCC(C(=O)NC3CCCC(C)C3C)CC2)c(C)o1 (stereo unspecified),1
Fc1ccccc1-c1nc(Nc2ccccc2Cl)c2ccccc2n1,1.1
CC(NC(=O)CCN1C(=O)COc2ccccc21)c1ccccc1 (stereo unspecified),1
Cc1ccc(-c2nnc(Nc3ccc(S(=O)(=O)Nc4nccs4)cc3)c3ccccc23)cc1,0.36*
Cc1ccc(C(C)C)c(OCC(=O)Nc2ccc(-c3nc4ccc(C)cc4s3)cc2)c1,0.98
CCCCCCCNC(=O)c1cc(=O)[nH]c2ccc(S(=O)(=O)N3CCCCCC3)cc12,0.89
c1ccc(-c2nnc3sc(-c4cnccn4)nn23)cc1,1
O=C(Cn1ncc2ccsc2c1=O)NCc1ccccc1,1
Cc1ccc(-n2ncc(C(=O)Nc3ccc(C)c(C)c3)c2C2CCN(C(=O)OC(C)(C)C)CC2)cc1,0.97
O=C(c1ccc2c(c1)N(Cc1ccccc1)CCS2)N1CCN(c2ccc(Cl)cc2)CC1,0.62
Fc1ccc(Nc2nc(C(F)(F)F)c(-c3cccc(Cl)c3)s2)cc1,1.3
COc1cc2c(C(=O)Nc3ccc(C)cc3Br)cn(CC(C)C)c(=O)c2cc1OC,1.2
CC(C)N(Cc1nc(-c2ccc(Cl)cc2)no1)C(=O)COc1ccccc1,0.91
